The record followed here is ChEMBL document CHEMBL3988442, “University of Dundee, Small-Polar-MMV Screening Library” (2021).

The whole screen tested about 69,000 compounds, of which about 950 (1.4%) showed an effect of 50% or more. This excerpt belongs to a sample that is enriched for strong results.

This assay concerns Mycobacterium tuberculosis. The assay is described as follows: Cornell M. t heat shock assay. Also: in the data most compounds retested in dose-response had high values. Also noted: dose or concentration left out as unconfirmed. The assay is classed as functional, organism-based.
Take `O=C1CCC(=O)N1CCn1nnc(-c2cccc(Cl)c2)n1`: the “Percent Effect” value was determined as -24.84%.
As for `COC[C@H]1CCCN1c1nccc(-c2cnn(-c3ccccc3C)c2)n1`, the “Percent Effect” value stood at 57.5%.
Regarding `CN1C(=O)CC(N(C)Cc2nc3ccccc3c(=O)[nH]2)C1=O` (stereo unspecified), the “Percent Effect” value is 15.14%.
As for `Cn1c2c(ccc1=O)CCN(Cc1ccoc1)CC2.O=C(O)C(F)(F)F`, the “Percent Effect” value turned out to be -16.65%.
Turning to `COc1ccc(NC(=O)Cn2nc(C)c(C)cc2=O)cc1OC`, the “Percent Effect” value is recorded as 2.159%.
On to `Cc1cnn(CC2CCCCN2Cc2ncc(C(C)(C)C)o2)c1` (stereo unspecified), for which the “Percent Effect” value stood at -8.099%.
In the case of `CN(C)C(=O)N1CCN(Cc2cnn(C)c2)CC2(CNC(=O)C2)C1.O=C(O)C(F)(F)F` (stereo unspecified) it was 0.6854%; in that of `CC(=O)N1CCN(c2cc(C3CCNCC3)ccn2)CC1.Cl.Cl`, 2.778%; in that of `CC(C)n1ccnc1CN1CCCN(C(=O)CC2CCCO2)CC1` (stereo unspecified), -7.243%.
`Cc1ccc2nc(CN(C)Cc3n[nH]c4c3CCCCC4)[nH]c2c1C`: the “Percent Effect” value worked out at 106.9%.
`Cc1ccc(CNCc2nccn2C)c(OC(C)(C)C)c1`: the “Percent Effect” value is recorded as 50.94%.
With `CC1CCCN(c2ncc(-c3ccccc3F)c(-c3nccn3C)n2)C1` (stereo unspecified), the “Percent Effect” value is 84.22%.
Take `Cc1nc(CN2C(=O)CCC23CCN(Cc2cccn2C)CC3)cs1.O=C(O)C(F)(F)F.O=C(O)C(F)(F)F`: the “Percent Effect” value is -21.2%.
In the case of `c1ccc(-c2nc(CNCC3CCCN3c3cccnn3)co2)cc1` (stereo unspecified) it was 102.8%.
Consider `CCN1CCC2(CCC(=O)N2Cc2cccc(C)n2)CC1.O=C(O)C(F)(F)F.O=C(O)C(F)(F)F`, for which the “Percent Effect” value is on record as -30.9%.
On to `CN1CCC(N2Cc3nc(N)ncc3C2=O)CC1`, for which the “Percent Effect” value is given as -6.315%.
On to `Cc1nnc(N2CCCC3(CN(Cc4nccs4)CCO3)C2)o1.O=C(O)C(F)(F)F.O=C(O)C(F)(F)F` (stereo unspecified), for which the “Percent Effect” value is -34.51%.
Consider `Cc1cc(C)n(CCCn2cncc2-c2ccc3c(c2)CC(C)N3C)n1.Cl` (stereo unspecified), for which the “Percent Effect” value is recorded as 79.43%.
With `CN(C)[C@@H]1CN(C(=O)Cc2ccsc2)[C@@H]2CCCO[C@H]12.O=C(O)C(F)(F)F`, the “Percent Effect” value is 1.941%.
In the case of `C[C@H]1CN(Cc2cccc(F)c2)C[C@@]12CCN(CC(=O)N(C)C)C2=O.O=C(O)C(F)(F)F` it was -2.321%; in that of `O=C(Nc1ccccc1)c1ccc2c(c1)C1(CCCCC1)CN2.O=C(O)C(F)(F)F`, 67.01%.
For `Cc1cnc(Nc2nccnc2C2CCN(C)CC2)s1`, the “Percent Effect” value was 16.42%.
Regarding `COCCN1CCC2(CC1)CC(OCC1CC1)c1ccc(C)cc12` (stereo unspecified), the “Percent Effect” value was 53.27%.
With `O=C(c1cc(-c2ccn(CC3CC3)n2)n2ccccc12)N1CCCO1`, the “Percent Effect” value was 3.9%.
Regarding `CC(=O)N1C[C@@H]2CC[C@H](C1)N(S(=O)(=O)c1ccc(C#N)cc1Cl)C2`, the “Percent Effect” value is given as 12.47%.
Consider `O=C(O)C(F)(F)F.O=C1COC2(CCN(CC3CCC3)CC2)CN1c1cncnc1`, for which the “Percent Effect” value is on record as -21.31%.
With `Fc1ccc(-c2n[nH]cc2CNCCn2cccn2)cc1`, the “Percent Effect” value was 11.69%.
With `CCCNC(=O)c1cc2c(s1)CCN2C(=O)CN(C)C.O=C(O)C(F)(F)F`, the “Percent Effect” value came out at 1.454%.
As to `COc1ccc(CN(C(=O)C2CCCO2)c2ccncc2)cc1` (stereo unspecified), the “Percent Effect” value is given as -11.42%.
Regarding `O=C(c1ccccc1)N1C[C@@H]2CC[C@H](C1)N(S(=O)(=O)c1cccnc1)C2`, the “Percent Effect” value was -19.46%.
On to `Cc1ccc(C(=O)Nc2ccc(N3CCC(O)CC3)c(C#N)c2)s1`, for which the “Percent Effect” value is recorded as 25.13%.
Take `COc1ccccc1C(=O)N1CCNCC1C(N)=O.Cl` (stereo unspecified): the “Percent Effect” value is 5.705%.
As to `CC(C(=O)NN1CCOCC1)n1nc(C(F)(F)F)c(Cl)c1C1CC1` (stereo unspecified), the “Percent Effect” value was -25.21%.
Take `COCCN1C(=O)CC(N2CCN(c3ccc(F)cc3)CC2)C1=O` (stereo unspecified): the “Percent Effect” value is reported as -16.16%.
Turning to `Cc1nc(C)n(CC2CCCN2Cc2nc3ccccc3n2C)n1` (stereo unspecified), the “Percent Effect” value is -5.876%.
For the compound `O=C(O)C(F)(F)F.O=C(O)C(F)(F)F.c1cc(CO[C@@H]2CC[C@H]3[C@H]2OCCN3Cc2ccoc2)ccn1`, the “Percent Effect” value is reported as -10.25%.
In the case of `CNc1cc(C2CN(Cc3csc(C)n3)CCO2)nc(C)n1` (stereo unspecified) it was -32.62%; in that of `CCN(CC)S(=O)(=O)N1CCc2nc(C3CCNCC3)ncc2C1.Cl`, -7.475%; in that of `Fc1ccccc1CC1CCN(Cc2cscn2)CC1`, -8.017%.
In the case of `Cn1cc(N2C(=O)CC[C@@H]3[C@H]2CCN3Cc2nccs2)cn1.O=C(O)C(F)(F)F` it was -19.88%; in that of `Cc1c[nH]nc1C1CCCN1Cc1ncc[nH]1.O=CO` (stereo unspecified), -1.504%.
Turning to `c1cc(CN(CCCn2ccnc2)Cc2ccoc2)ccn1`, the “Percent Effect” value was 0.7312%.
In the case of `CN(C)Cc1cc(=O)n2c(n1)CN(S(=O)(=O)C1CC1)CCC2.O=C(O)C(F)(F)F` it was 14.69%; in that of `CC(C)c1nnc2n1CC(CNCc1ccncc1)CC2` (stereo unspecified), 107%; in that of `O=C(O)C(F)(F)F.O=C1[C@H]2CN(Cc3ccco3)C[C@H]2CN1c1ccsc1`, 26.88%.
Regarding `CSCC[C@@H](CO)Nc1ccc(-c2nc(-c3ccccc3F)no2)cn1`, the “Percent Effect” value was found to be -33.46%.
In the case of `Cc1nc(CN2CCC3(CCCN(Cc4cccnc4)C3)C2=O)cs1.O=C(O)C(F)(F)F.O=C(O)C(F)(F)F.O=C(O)C(F)(F)F` (stereo unspecified), the “Percent Effect” value amounted to -21.24%.
In the case of `CN(C)[C@@H]1CCN(C(=O)c2ccsc2)[C@H]1Cc1cnn(C)c1`, the “Percent Effect” value is listed as 4.524%.
Turning to `Cc1cc(C)n(CC2CCCN2CCCS(C)(=O)=O)n1` (stereo unspecified), the “Percent Effect” value was 7.273%.
`c1cc(C2CCCN2CC2CC2)n[nH]1` (stereo unspecified): the “Percent Effect” value amounted to 1.213%.
`NCC(c1ccc(Cl)cc1)N1CCc2sccc2C1` (stereo unspecified): the “Percent Effect” value is listed as 22.77%.
Regarding `Fc1ccc(CN2C[C@@H]3OCCN(CC4CCCO4)[C@@H]3C2)cc1.O=C(O)C(F)(F)F.O=C(O)C(F)(F)F` (stereo partly specified), the “Percent Effect” value is -48.55%.
Regarding `COCCNC(=O)[C@H]1CO[C@H]2CCN(Cc3cccs3)C[C@H]2C1`, the “Percent Effect” value was 78.89%.
As for `Cc1nc(CN(C)C2CCN(Cc3ccno3)C2)no1` (stereo unspecified), the “Percent Effect” value is listed as -9.493%.
The value for `Cc1nc2[nH]cnc(NCCN3CCCC3)c-2n1` was 57.49%; that for `Cc1nc(C)n(CC2CCCN2Cc2nc(C)c3ccccc3n2)n1` (stereo unspecified) was -0.1749%.
Regarding `CCCOC1CCCN(c2nc(COC)nc3c2cnn3C)C1` (stereo unspecified), the “Percent Effect” value was 67.42%.
The value for `Cc1cnc(N2CC[C@H]3[C@@H]2CCC(=O)N3c2ccccc2)nc1.O=C(O)C(F)(F)F` was 36.02%; that for `Cl.Cl.c1ccc(OC[C@@H]2CCC[C@@]23CNCCO3)nc1` was -6.285%.
In the case of `COCC(=O)N1CCC2(CC1)C(=O)N(Cc1cccnc1)CCN2C.O=C(O)C(F)(F)F.O=C(O)C(F)(F)F`, the “Percent Effect” value was -22.77%.
In the case of `CCn1ccc2ccnc(CC3CN(C(=O)Cn4ccnc4C)C3)c21.O=CO` it was -10.71%; in that of `CC(=O)N1[C@H](Cn2cncn2)C[C@@H]2CN(S(C)(=O)=O)CC[C@@H]21`, -11.62%; in that of `Cc1ccc(CNCc2cccc3cn[nH]c23)c(OC2CCOC2)c1` (stereo unspecified), 3.326%.
Take `O=C(CCn1c(=O)oc2ccccc21)NCC(O)c1ccccc1` (stereo unspecified): the “Percent Effect” value turned out to be 71.18%.
In the case of `Cc1nc2cc(O)nn2c(C)c1CCC(=O)NCCCC(C)C`, the “Percent Effect” value is reported as -0.01064%.
As for `Fc1cnc(N2CCO[C@H]3[C@H](OCC4CCOCC4)CC[C@@H]32)nc1.O=C(O)C(F)(F)F`, the “Percent Effect” value was 47.96%.
Consider `Cn1ccc(C(=O)N2CCOC3(COCCN(CC4CC4)C3)C2)n1.O=C(O)C(F)(F)F` (stereo unspecified), for which the “Percent Effect” value is 32.82%.
The value for `O=C(O)C(F)(F)F.O=C(c1cscn1)N1CC[C@@H]2[C@@H]1CCN2C1CCOC1` (stereo partly specified) was 5.753%; that for `O=C(c1cc(COc2ccc3c(c2)OCO3)[nH]n1)N1CCSCC1` was 62.66%; that for `Cc1ccc(N2CCO[C@H]3CN(Cc4nccs4)C[C@H]32)nn1.O=C(O)C(F)(F)F.O=C(O)C(F)(F)F` was -20.26%.
The value for `Cl.N[C@@H](Cc1ccccc1)c1nnc(S(=O)(=O)Cc2cccc(Cl)c2)o1` was -4.264%.
On to `CCOCC1CN(C(=O)c2cscn2)Cc2cn(C)nc21.O=C(O)C(F)(F)F` (stereo unspecified), for which the “Percent Effect” value is on record as -37.83%.
For the compound `O=C(O)C(F)(F)F.O=C(c1ccco1)N1CCCC2(CCN(c3nncs3)C2)C1` (stereo unspecified), the “Percent Effect” value came to 42.37%.
On to `CN(C)C(=O)[C@H]1C[C@@H]2CCN(Cc3ccoc3)C[C@@H]2O1.O=C(O)C(F)(F)F`, for which the “Percent Effect” value was 36.25%.
For the compound `Cc1cnn(CC2CCCN2Cc2noc(C)n2)c1` (stereo unspecified), the “Percent Effect” value was -1.003%.
As to `COCC1CN(CC2CC2)Cc2nccn2C1.O=C(O)C(F)(F)F` (stereo unspecified), the “Percent Effect” value is on record as -7.797%.
For `Cc1cccc(CNC(=O)CC2CCN(Cc3ccccn3)CC2)n1`, the “Percent Effect” value was -18.17%.
In the case of `Cc1cc(CN(C)CCC(O)c2ccccc2)nn1C` (stereo unspecified) it was 0.01185%.
As to `O[C@@H]1CN(c2nc3ccccc3o2)CC[C@H]1c1ccc2c(c1)OCO2`, the “Percent Effect” value is reported as -10.34%.
In the case of `COCc1ccccc1CNc1nnc(C)c(C)c1C#N` it was 28.24%; in that of `CC1=N[C@@]2(CC[C@@H]3CN(Cc4cccc(Cl)c4)C[C@@H]32)C(=O)N1CC1CC1.O=C(O)C(F)(F)F`, 3.209%; in that of `Cl.O=C(O)CN1CCC(C(F)(F)F)CC1`, 11.41%.
`O=C(O)C(F)(F)F.O=C(O)C(F)(F)F.O=C(O)C(F)(F)F.c1cc(CN2C[C@@H]3OCCN(CC4CCCO4)[C@@H]3C2)ccn1` (stereo partly specified): the “Percent Effect” value was -18.75%.
The value for `CN(C)S(=O)(=O)N1C[C@H]2C[C@H](C(=O)Nc3ccccc3)[C@@H](C1)O2` was 3.45%; that for `Cc1oc(-c2ccccc2)nc1C(=O)NC1=NCCS1` was 105.4%; that for `COCCN1C2(CCN(CC3CC3)C2)c2ccccc2S1(=O)=O.O=C(O)C(F)(F)F` (stereo unspecified) was 3.018%.
Consider `O=C(O)C(F)(F)F.c1cnc(NCc2nnn3c2CN(Cc2ccsc2)CCC3)nc1`, for which the “Percent Effect” value is -34.33%.
For the compound `Cc1nc(NC2CCCC2)c2c(n1)c(C)nn2C`, the “Percent Effect” value is reported as 15.85%.
The value for `COc1ccc(-c2cnc3c(c2)CN(C2CC2)C(=O)CCN3)cc1` was 36.55%.
In the case of `c1ccc(-c2cc(CN3C[C@H]4CC[C@H]3C4)on2)cc1` it was 7.341%.
Regarding `CC(C)N(C)CC(=O)Nc1nccn1Cc1ccccc1Cl`, the “Percent Effect” value amounted to 70.24%.
